These sequences were tested against PUM1 PUF domain R3-PWG (Homo sapiens, UniProt Q14671 828-1176, C935P;R936W;Q939G) (assay: yeast three-hybrid, YBZ-1, SC-Leu-His + 0.5 mM 3-AT, 4 days). Details: tags: N-Gal4 AD-HA kept; label: inside an RPR1-promoter hybrid RNA with tandem MS2 sites; ssRNA.
Summary of the method: (§1)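 A centromeric plasmid in strain YBZ-1 co-expressed Pumilio-1 PUF domain libraries, randomized at the three base-contacting residues of each repeat, with matching RNA elements; the strain carries a LexA–MS2 coat fusion and a HIS3 reporter. After four days on SC-Leu (input) or SC-Leu-His + 0.5 mM 3-AT (selection), the repeat regions were PCR-amplified and Illumina-sequenced. The interaction score is the log change in variant frequency from input to selection, using log2 and a pseudocount of 1 where absent.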

| Sequence | binding signal |
| --- | --- |
| GGCUAGAACUAGUGGAUCCCCCGGCGCCCGGCGGCUCGAGCCCGGGUAAGUGUAAAUAGUCUGCAUGCCGCCGGGCGCCAUGCCUGCAGGUCGACUCUAGAAAACAUG | 4.24 log2 enrichment (interaction score) |
| GGCUAGAACUAGUGGAUCCCCCGGCGCCCGGCGGCUCGAGCCCGGGUAAGUGUAAGUAGUCUGCAUGCCGCCGGGCGCCAUGCCUGCAGGUCGACUCUAGAAAACAUG | 2.38 log2 enrichment (interaction score) |
| GGCUAGAACUAGUGGAUCCCCCGGCGCCCGGCGGCUCGAGCCCGGGUAAGUGUAAUUAGUCUGCAUGCCGCCGGGCGCCAUGCCUGCAGGUCGACUCUAGAAAACAUG | 2.22 log2 enrichment (interaction score) |

These sequences were tested against PUM1 PUF domain R3-TRA (Homo sapiens, UniProt Q14671 828-1176, C935T;Q939A) in the same assay as above. Details: tags: N-Gal4 AD-HA kept; label: inside an RPR1-promoter hybrid RNA with tandem MS2 sites; ssRNA.
Summary of the method: as §1

| Sequence | binding signal |
| --- | --- |
| GGCUAGAACUAGUGGAUCCCCCGGCGCCCGGCGGCUCGAGCCCGGGUAAGUGUAAAUAGUCUGCAUGCCGCCGGGCGCCAUGCCUGCAGGUCGACUCUAGAAAACAUG | 3.6 log2 enrichment (interaction score) |
| GGCUAGAACUAGUGGAUCCCCCGGCGCCCGGCGGCUCGAGCCCGGGUAAGUGUAAGUAGUCUGCAUGCCGCCGGGCGCCAUGCCUGCAGGUCGACUCUAGAAAACAUG | 0.89 log2 enrichment (interaction score) |
| GGCUAGAACUAGUGGAUCCCCCGGCGCCCGGCGGCUCGAGCCCGGGUAAGUGUAAUUAGUCUGCAUGCCGCCGGGCGCCAUGCCUGCAGGUCGACUCUAGAAAACAUG | 0.43 log2 enrichment (interaction score) |

These sequences were tested against PUM1 PUF domain R3-AWG (Homo sapiens, UniProt Q14671 828-1176, C935A;R936W;Q939G) in the same assay as above. Details: tags: N-Gal4 AD-HA kept; label: inside an RPR1-promoter hybrid RNA with tandem MS2 sites; ssRNA.
Summary of the method: as §1

| Sequence | binding signal |
| --- | --- |
| GGCUAGAACUAGUGGAUCCCCCGGCGCCCGGCGGCUCGAGCCCGGGUAAGUGUAAAUAGUCUGCAUGCCGCCGGGCGCCAUGCCUGCAGGUCGACUCUAGAAAACAUG | 3.6 log2 enrichment (interaction score) |
| GGCUAGAACUAGUGGAUCCCCCGGCGCCCGGCGGCUCGAGCCCGGGUAAGUGUAAGUAGUCUGCAUGCCGCCGGGCGCCAUGCCUGCAGGUCGACUCUAGAAAACAUG | 0.66 log2 enrichment (interaction score) |
| GGCUAGAACUAGUGGAUCCCCCGGCGCCCGGCGGCUCGAGCCCGGGUAAGUGUAAUUAGUCUGCAUGCCGCCGGGCGCCAUGCCUGCAGGUCGACUCUAGAAAACAUG | 0.35 log2 enrichment (interaction score) |

The sequences below were run against PUM1 PUF domain R4-GRG (Homo sapiens, UniProt Q14671 828-1176, N971G;H972R;Q975G) in the same assay as above. Details: tags: N-Gal4 AD-HA kept; label: inside an RPR1-promoter hybrid RNA with tandem MS2 sites; ssRNA.
Summary of the method: as §1

| Sequence | binding signal |
| --- | --- |
| GGCUAGAACUAGUGGAUCCCCCGGCGCCCGGCGGCUCGAGCCCGGGUAAGUGUAAAUAGUCUGCAUGCCGCCGGGCGCCAUGCCUGCAGGUCGACUCUAGAAAACAUG | 5.19 log2 enrichment (interaction score) |
| GGCUAGAACUAGUGGAUCCCCCGGCGCCCGGCGGCUCGAGCCCGGGUAAGUGUACAUAGUCUGCAUGCCGCCGGGCGCCAUGCCUGCAGGUCGACUCUAGAAAACAUG | 0.59 log2 enrichment (interaction score) |
| GGCUAGAACUAGUGGAUCCCCCGGCGCCCGGCGGCUCGAGCCCGGGUAAGUGUAUAUAGUCUGCAUGCCGCCGGGCGCCAUGCCUGCAGGUCGACUCUAGAAAACAUG | 2.09 log2 enrichment (interaction score) |

Each sequence was assayed against PUM1 PUF domain R5-RRC (Homo sapiens, UniProt Q14671 828-1176, C1007R;Q1011C) in the same assay as above. Details: tags: N-Gal4 AD-HA kept; label: inside an RPR1-promoter hybrid RNA with tandem MS2 sites; ssRNA.
Summary of the method: as §1

| Sequence | binding signal |
| --- | --- |
| GGCUAGAACUAGUGGAUCCCCCGGCGCCCGGCGGCUCGAGCCCGGGUAAGUGUAAAUAGUCUGCAUGCCGCCGGGCGCCAUGCCUGCAGGUCGACUCUAGAAAACAUG | 2.21 log2 enrichment (interaction score) |
| GGCUAGAACUAGUGGAUCCCCCGGCGCCCGGCGGCUCGAGCCCGGGUAAGUGUUAAUAGUCUGCAUGCCGCCGGGCGCCAUGCCUGCAGGUCGACUCUAGAAAACAUG | 4.61 log2 enrichment (interaction score) |
| GGCUAGAACUAGUGGAUCCCCCGGCGCCCGGCGGCUCGAGCCCGGGUAAGUGUGAAUAGUCUGCAUGCCGCCGGGCGCCAUGCCUGCAGGUCGACUCUAGAAAACAUG | 1.37 log2 enrichment (interaction score) |
| GGCUAGAACUAGUGGAUCCCCCGGCGCCCGGCGGCUCGAGCCCGGGUAAGUGUCAAUAGUCUGCAUGCCGCCGGGCGCCAUGCCUGCAGGUCGACUCUAGAAAACAUG | 3.9 log2 enrichment (interaction score) |

From article PMC8384837, “Expanding the binding specificity for RNA recognition by a PUF domain”
